Shown are actives, neighbours in structure and some others; about 21% of the full set was active somewhere.
Pf growth 48h – P. falciparum growth inhibition at 48 hours (one generation); Potency, µM (top dose mostly 28.7 µM), for the others: top-dose activity change, negative = inhibition, most hits filed as inhibitors; P. falciparum luciferase growth in erythrocytes, 48 h; 5.9% of 310,000 active; active means well fitted inhibition curve with a large enough effect; inconclusive means small, poorly fitted or top-dose-only effect, or another doubt; inactive means no such curve, though single readings can be large or run the other way; further: potency means the concentration at half of the fitted maximal effect; on the % scale 0 is the no-effect control and ±100 the full control effect
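In quantitative HTS format, infected erythrocytes bearing luciferase-reporter parasites were treated for a single generation at 37 C. Luminescence after adding detection reagent served as the growth measure.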
Shiga inhibitor – blocks Shiga toxin action in Vero cells; 9.2% of 290,000 active; Vero cells, Shiga toxin protein synthesis inhibition reporter; inhibition, % at 38.7 µM; AID 2315; in the data active means inhibition mostly above about 28%, no sharp cut-off; inactive means mostly below about 43%; further: 0% is about no effect
Pf growth 96h – P. falciparum growth inhibition at 96 hour, primary screen for plastid delayed-death inhibitors | 6.9% of 320,000 active | Potency, µM (top dose mostly 28.7 µM), inactives show at the top dose activity change, negative = inhibition, hits mostly inhibitors | P. falciparum luciferase reporter growth, 96 h | AID 504834; active means well fitted inhibition curve with a large enough effect; inconclusive means small, poorly fitted or top-dose-only effect, or another doubt; inactive means no such curve, though single readings can be large or run the other way; further: potency means the concentration at half of the fitted maximal effect; on the % scale 0 is the no-effect control and ±100 the full control effect
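Plates of compound plus infected erythrocytes (2% hematocrit, 0.05% parasitemia final) incubate 96 hours, 37 C, 5% CO2. Detection reagent added; reduced luminescence from the parasites' luciferase reporter flags inhibition.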
NS1 inh – influenza NS1 inhibition. 0.4% of 270,000 active. AID 2326. Potency, µM (doses to about 46.1 µM), inactives show at the top dose activity, positive = more growth; further: potency means the concentration at half of the fitted maximal effect; actives are rising curves; nearly all actives have a fitted effect of over 50% in size
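A cell-based growth assay was used: compounds that relieve NS1-induced slow growth of budding yeast raise OD600. Assay medium was yeast nitrogen base with ammonium sulphate and -URA supplement, pH 6.0, with 2% galactose.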
CHX counter – counter-screen for Shiga toxin inhibitors: cycloheximide protein synthesis inhibition | cell reporter, cycloheximide protein synthesis inhibition counterscreen | 12% of 300,000 active | max response, %; in the data active means max response mostly above about 13%, no sharp cut-off; inactive means mostly below about 14%; further: read at 38.3 µM for the half of the compounds with a filed dose; 0% is about no effect
SARS PLpro yeast – SARS-CoV PLP inhibition in yeast; S. cerevisiae expressing SARS-CoV PLpro, growth rescue; Potency, µM (doses to about 32.9 µM), inactives show at the highest dose activity, positive = growth rescue, usual class: activators; 0.19% of 330,000 active; AID 485353; further: potency means the concentration at half of the fitted maximal effect; 0% is about no effect; nearly all actives have a fitted effect of over 55% in size
Active calls of the source: *; i = inactive; ? = inconclusive; nt = no result given. Unless noted, the call rests on the fitted dose curve.

SMILES	Pf growth 48h	Shiga inhibitor	Pf growth 96h	NS1 inh	CHX counter	SARS PLpro yeast
c1ccc(Nc2nc(-c3ccccn3)cs2)cc1	6%	108*	-48%	-179%	41*	nt
Cc1ccc(N2C(=O)CC(N3CCN/C3=C3\CC/C(=C\c4ccccc4)C3=O)C2=O)cc1 (stereo not drawn)	-19%	-7	9%	nt	3	0%
O=C(Nc1ccncc1)c1ccc(Cl)c(S(=O)(=O)N2CCCCC2)c1	?	nt	1.9µM*	nt	nt	-8%
CCCNC(=O)c1cn(CC)c2cc(N3CCN(C)CC3)c(F)cc2c1=O	nt	-10	?	2%	-1	0%
Cc1cc2c(NCCc3ccccc3)ncnc2s1	14%	65*	-1%	-71%	25*	-8%
Cc1cc(=O)[nH]c2ccc(S(=O)(=O)N3CCOCC3)cc12	-3%	-9	?	-5%	6	0%
Cc1ccc2nc(/C(C#N)=C\c3ccc(Oc4ccc([N+](=O)[O-])cn4)cc3)[nH]c2c1	9.3µM*	12	?	-3%	1	-2%
CCC1CC=CC2C1C(=O)N(Cc1ccccc1)C2c1ccc2ccccc2c1 (stereo not drawn)	nt	-3	nt	nt	-5	nt
O=C(NNC(=O)C1C2CCC(C2)C1C(=O)O)c1cccc(Cl)c1 (stereo not drawn)	19%	58	20%	-1%	19*	-1%
CCC(C)c1ccc(NC(=O)COc2c(F)c(F)c(C(F)(F)F)c(F)c2F)cc1 (stereo not drawn)	8%	10	2.1µM*	-46%	-1	-41%
CC1Cc2cc(-c3csc(NC(=O)Cc4cccs4)n3)ccc2N1S(C)(=O)=O (stereo not drawn)	13µM*	5	?	-3%	6	-3%
CCOc1ccc(CNC(=S)Nc2ccccc2)cc1Cl	?	-2	i	-14%	-2	16%
Cc1ccccc1Nc1nc(N)nc(COc2ccc(C#N)cc2)n1	-10%	-11	-26%	nt	-6	1%
Cc1c(C(=O)N2CCN(CCc3ccccc3)CC2)oc2ccccc12	-1%	-14	30%	-6%	9	-7%
O=C(NCCCn1ccnc1)c1cc2c(s1)CCCCC2	21%	2	0%	-4%	9	1%
CCOc1ccc(NC(=O)c2ccccc2NC(=O)CN2CCCCCC2)cc1	?	nt	3%	nt	nt	3%
Cc1nc(-c2nnc(SCC(=O)Nc3ccc(Cl)cc3)n2C)cs1	-4%	17	16%	0%	1	-1%
Cc1cc(C)c2nc(N3CCC(C(=O)N4CCCC4)CC3)sc2c1	8.3µM*	8	?	-67%	12	-1%
CCOc1cc2[nH]c(=O)n(CCCC(=O)N(C)Cc3ccccc3)c(=O)c2cc1OCC	?	23	12%	nt	-4	1%
Cn1c(C(=O)NCCN2CCOCC2)cc2sccc21	20%	72	-20%	-1%	36	-4%
c1ccc2sc(NCC3CCCO3)nc2c1 (stereo not drawn)	213%	134*	388%	nt	38*	-2%
Cc1nc(C(F)(F)F)ccc1C(=O)NCC(O)c1ccccc1 (stereo not drawn)	103%	71*	86%	-3%	45*	0%
COc1cc2c3nnc(-c4ccc(F)cc4)c-3cn(Cc3cccc(F)c3)c2cc1OC	0.59µM*	-34	1µM*	nt	3	3%
Cc1cccc(C)c1NC(=S)/C(=C(\[O-])c1cccs1)[n+]1ccccc1	19%	-11	0%	16%	-1	-6%
COc1cccc(N(C(=O)c2ccco2)C(C(=O)NC2CCCC2)c2ccc(N(C)C)cc2)c1 (stereo not drawn)	0%	17	16%	-19%	20*	?
SMILES	Pf growth 48h	Shiga inhibitor	Pf growth 96h	NS1 inh	CHX counter	SARS PLpro yeast
Cc1ccc(NC(=O)NCc2ccc3c(c2)OCO3)cc1	nt	27	23%	-8%	16*	7%
COc1ccc(C(=O)CSc2nc3c(c(=O)n(C)c(=O)n3C)n2C)cc1	7%	-5	-29%	?	-1	0%
CCCNc1nc(Cl)nc(NC(C)(C)C)n1	5%	27	?	nt	13	-2%
CC(=O)Oc1cccc(N2C(=O)c3ccc(C(=O)Nc4c[nH]c(=O)[nH]c4=O)cc3C2=O)c1	34%	-6	?	8%	-3	0%
O=C(/C=C/c1ccc2c(c1)OCO2)N1CCOCC1	55%	67*	206%	4%	26*	0%
COc1cc(OC)cc(C(=O)Nc2nnc(Cc3ccc(OC)c(OC)c3)s2)c1	0%	-16	-10%	nt	6	3%
O=C(Nc1ccccn1)c1ccc(C(=O)c2ccccc2)cc1	92%	nt	215%	nt	nt	2%
COC(=O)C[C@@](O)(CCC(C)(C)O)C(=O)O[C@@H]1C(OC)=C[C@]23CCCN2CCc2cc4c(cc2[C@@H]13)OCO4	nt	-12	nt	nt	-9	nt
O=C(Nc1ccccc1O)c1ccccc1O	?	53*	7%	-193%	32*	-18%
CCC(=O)N(Cc1c(C)nn(-c2ccccc2)c1Cl)c1ccc(Cl)cc1	10µM*	4	3%	-27%	0	?
Nc1ccc2nc(CCCCCCc3nc4ccc(N)cc4[nH]3)[nH]c2c1	?	-4	89%	8%	-3	0%
C=C1SC(=Nc2c(C)cccc2Cl)N(C(=O)c2sc3ccccc3c2Cl)C12CCCCC2	?	-6	1.9µM*	4%	-1	2%
CCC(=C(c1ccc(OC)cc1)c1ccc(OC)cc1)c1cn(CC(O)CN(CCO)CCO)c2ccccc12 (stereo not drawn)	9.3µM*	-5	?	nt	-3	3%
O=c1cc[nH]c(=S)[nH]1	-6%	nt	-8%	nt	nt	nt
O=C(COc1ccc(Cl)cc1Cl)NC(=O)N1CCCCC1	103%	67*	nt	-22%	45*	-3%
Cc1cccc(OCC2=N/C(=C\N(C)C)C(=O)O2)c1	-9%	41	-3%	3%	22*	4%
NC[C@@H]1O[C@H](OC2[C@@H](CO)O[C@@H](OC3[C@H](O)[C@H](N)C[C@H](N)[C@H]3OC3O[C@H](CO)[C@@H](O)[C@H](O)[C@@H]3N)[C@H]2O)C(N)[C@H](O)[C@@H]1O (stereo partly drawn)	-13%	nt	0%	nt	nt	nt
O=C(COC(=O)COc1cccc(C(F)(F)F)c1)NC1CCCC1	9%	nt	10%	nt	nt	-4%

Compound activity as filed in PubChem BioAssay.
